Source: the supplement of paper PMC6555819

What follows are sequences tested on VDR:RXRa (NR concentration 270 nM, RXRa partner concentration 90 nM) (assay: PBM binding z-score (relative to random genomic background probes); higher = stronger binding; sequences stand for … in GC…GCGATTGACAGCGTAGAATGAAGG).
Method: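 Protein-binding microarray (Agilent 4x180K custom design, double-stranded 60-nt probes: 5' GC cap, 34-nt variable region, 24-nt constant primer region; full probe sequence given). Purified or IVT nuclear receptor:RXRα heterodimers (3:1 NR:RXRα, mostly 270:90 nM) or homodimers were incubated for 1 h in PBS with 2% milk and no ligand, then detected with Alexa488 antibodies. Fluorescence from o1-orientation probes (~5 replicates averaged) was converted to z-scores against 500 random hg19 background probes. Variable regions are seed direct-repeat (DR0–DR5) sites, all their single-nucleotide variants and half-site ablations.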

Sequence | PBM binding z-score
TCTCGGAGGACTCGAAAGGTCAGAGCTCGACATC | 2.4
CCTGCTAGGTCATGTTCAGCTAATCTACAGTATG | 1.48
CTGGAAAGGTCGGTTGAGGTGAGTATACGGATAA | 2.15
CAAACTAGGTAAAGGTCAAAGTCGGTTTGTGCCA | 5.38
ATCTTTAGGTAAGACTCAGTTCAGTGAAGAACGC | 0.748
TCATATACGTAAAAGGTGAAAGTCGGTGTGGTAA | 1.43
AGAATGAGGTTAAGATCACGGAAACAGAATACAT | 1.41
CTTTACGGGTCACGAGGTTATAGCACGACGAGCG | 5.31
GCTGCTAGGACAACTGATGGTCAGCTAAAGCTCG | -0.904
CGTACAAGGTCAGCAGGTCAGTGAAAGCGACGTG | 4.16
GGCACGAGGGCAAGTTGATAGCAGAGTTTGATGG | 0.599
AGAACGAGGGCACGCCGAGTTGATAGCAGAGTAG | 2.27
CCTGCTGGGTCATGGTCAGCTAATCTACAGTATG | 1.28
GGAACGAGGGCATACGAGTTGATAGCATGGCGAT | 2.73
TCTGCTAGGTCAACGATGGTCAGGTAATCTGCTA | 1.78
TAGCTTAGGTCAGATCGGGCCAGTATACGCTATA | 0.872
GCGACTGGGGCGTCAGCAGGTTACCATAACTTAA | -0.382
GCGATTAGTTGAAAGGGCAACCGAATGATTCTCG | 0.316
CCGCCTGGGGCAAAGGTTACCATACTCAGTACGA | 1.48
CCTAGCAGGCCAATCTGGGTAACTCAAGGCTTGA | -0.773

Sequence | PBM binding z-score
CGAACTAGGTCATCCCGGACAGTGAATACATTGA | 3.63
ACTATTAGTTTACTTAGGGCAACCGATACGACGC | 0.639
CCAGACAGGTGAGAACGTAACTCAGCCTCGATTA | -0.0392
TAGAGTAGGTTACCAATGGGGCATTCAGCTTTCT | 0.34
CTCGAAAGGTCGGTTGAGGTGAGTATACGGATAA | 2.14
CGTCAAAGTTCAACTACGGTAACGTAAAGCACGC | 4.19
TCTTGTAGATCAGCAGGTTAAGAATGCTGGCCAA | 0.397
ATCGAAAGGTCGAGGTAAGTATAGAGAAAGGGAA | 2.36
ATTTCTAGGTAAAGATAGTTCAGTGAATGCAAAT | 1.18
AGAACGAGGGCACGCTGAGTTGATACCAGAGTAG | 2.23
ATATGTAGGTTACATACGGGTCATTCAGGCTATG | 4.14
ATCTCTAGGTAACAAGTTCGGTGAAAGAGAGGAC | 0.955
CCTAGTTGGTCAGGAGGTCACACAGCGGATATGA | 3.94
AGAACGAGGGAAATGAGTTGATAGCACGGGTGGC | 0.62
CTTCCAAGGTGAACAAGGTCGTTGATTACTATTC | 6.21
ATCTCTATGTAAAAGTTCAGTGAATCCCGAGGAT | 1.2
CGAACTAGGTCATCCAGGCCAGTGAATACATTGA | 3.97
TCTTGTAGATCAGCAGGTTGAGAAAGCTGGCCAA | 0.543
CCTACAGGGCCAAAAAGGTCATTGATGCCGATAA | 5.62
ACAGACAGGTGAGTCAAGGTAACTCAGCTGGACG | -0.187
